Experimental data as given in PubChem BioAssay.
Calls of active or inactive are those of the source.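 The calls were made as follows, unless noted: active = fluorescence slope after compound addition differing from the mean of all screened samples at 99.7% confidence, in either direction; inactive = the rest.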

Legend:
[1] = inhibitors of TNFa-induced NFkB p65 translocation, primary screen, imaging, HUVEC, MLSMR starter and 10KST1 sets (AID 438;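 active = inhibition above 20% together with a positive visual image hit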;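 also: compound added about 3h40 before a 20 min TNFalpha stimulation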;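 as to inhibition: signal is the nuclear over cytoplasmic p65 intensity ratio per well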); conditions: HUVEC TNFa-induced p65 nuclear translocation; cell count: measured here: nuclei count (cytotoxicity indicator), at 2.08 µM; inhibition: at 2 µM, stronger effect = higher value, 0% TNFa-plus-vehicle, 100% no-TNFa wells
[2] = inhibitors of mutant huntingtin aggregation, primary screen, imaging, exon1htt(103Q)mCFP cells, high-content imaging (AID 483;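 active = visual image review flags a hit and inhibition of aggregation exceeds 20%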;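 also: compound exposure lasted 3 days before fixation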;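 as to nuclei count: percent of the per-plate median nuclei count of sample wells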); conditions: exon1htt(103Q)mCFP cell line, aggregate imaging, at 2 µM; inhibition of aggregation: stronger effect = higher value; nuclei count: measured here: cell count, toxicity
[3] = inhibitors of E-selectin induction by TNFa, primary screen, imaging, HUVEC, immunofluorescence, MLSMR starter and 10KST1 sets (AID 487;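 active = visually confirmed hit in the image check and inhibition above 20%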;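 as to inhibition: signal is fraction of cell area covered by stained E-selectin grains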;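 as to nuclei count: 100% = median nuclei count of all wells on the same plate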); conditions: HUVEC TNFalpha-induced E-selectin immunofluorescence imaging, at 2 µM; inhibition: stronger effect = higher value; nuclei count: measured here: cell number, toxicity
[4] = biological target: Voltage-gated potassium channel subunit beta-2 (Rattus norvegicus) (UniProt P62483); assay: KvBeta enzyme negative modulators, primary screen, biochemical, NADPH fluorescence (AID 622;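 active = fluorescence slope higher than the sample average by over 3 SD, cut at about -0.22 in these data, passing the limit was not always enough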;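 also: slope of raw intensity against log time taken from 70 to 1610 s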); conditions: recombinant KvBeta, 4-cyanobenzaldehyde reduction, at 10 µM, stronger effect = higher value
[5] = biological target: Voltage-gated potassium channel subunit beta-2 (Rattus norvegicus) (UniProt P62483); assay: KvBeta positive modulators, primary screen, biochemical, NADPH fluorescence (AID 623;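 active = NADPH fluorescence slope more negative than the mean of all samples by about 3 SD, 99.7% confidence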;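 also: fluorescence intensity change per second fitted from 20 to 320 s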); conditions: Recombinant KvBeta, NADPH fluorescence decrease slope, 10 min; at 10 µM; stronger effect = lower value
[6] = biological target: Alpha-2C adrenergic receptor (Homo sapiens) (UniProt P18825); assay: modulators of alpha2C/GIRK thallium flux, primary screen, cell-based, HEK293 alpha2C/GIRK1/2 (AID 624); conditions: thallium flux BTC fluorescence, at 10 µM, actives lie on both sides;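 also: slope of fluorescence ratio to pre-addition baseline per second over 15 to 24 s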
[7] = inhibitors of Sendai virus-induced IRF3 signaling, primary screen, TLR/RLR signaling modifier project, cell-based, Sendai virus stimulus, luciferase, 10K MLSCN set (AID 602276;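 active = inhibition at or above 50% at 10 µM; inactive = inhibition below 50%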;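 also: firefly luciferase from ISG56 promoter only with Renilla not read in this screen; 0% = Sendai virus plus DMSO and 100% = medium plus DMSO without virus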); conditions: HEK293 RL24 IRF3 luciferase reporter, at 10 µM, stronger effect = higher value
[8] = inhibitors of poly I:C-induced TLR3 signaling, primary screen, cell-based, poly I:C stimulus, luciferase, 10K MLSCN set (AID 602277;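 active = inhibition of the reporter signal at or above 50%; inactive = inhibition below 50%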); conditions: HEK293-TLR3 RL24 IRF3 luciferase reporter, at 10 µM, stronger effect = higher value

Voltage-gated potassium channel subunit beta-2 (Rattus norvegicus), sequence (P62483 whole entry, looked up): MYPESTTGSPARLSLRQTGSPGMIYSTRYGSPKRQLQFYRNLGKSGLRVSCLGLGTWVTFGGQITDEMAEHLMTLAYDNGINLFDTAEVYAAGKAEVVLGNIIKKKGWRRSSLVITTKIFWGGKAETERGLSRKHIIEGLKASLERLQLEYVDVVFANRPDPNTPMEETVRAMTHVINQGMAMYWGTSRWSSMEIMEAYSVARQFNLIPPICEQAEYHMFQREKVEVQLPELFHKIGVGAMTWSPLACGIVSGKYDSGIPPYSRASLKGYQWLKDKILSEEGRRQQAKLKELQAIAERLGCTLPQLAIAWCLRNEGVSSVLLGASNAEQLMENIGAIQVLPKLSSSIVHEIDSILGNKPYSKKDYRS
Alpha-2C adrenergic receptor (Homo sapiens), sequence (P18825 whole entry, looked up): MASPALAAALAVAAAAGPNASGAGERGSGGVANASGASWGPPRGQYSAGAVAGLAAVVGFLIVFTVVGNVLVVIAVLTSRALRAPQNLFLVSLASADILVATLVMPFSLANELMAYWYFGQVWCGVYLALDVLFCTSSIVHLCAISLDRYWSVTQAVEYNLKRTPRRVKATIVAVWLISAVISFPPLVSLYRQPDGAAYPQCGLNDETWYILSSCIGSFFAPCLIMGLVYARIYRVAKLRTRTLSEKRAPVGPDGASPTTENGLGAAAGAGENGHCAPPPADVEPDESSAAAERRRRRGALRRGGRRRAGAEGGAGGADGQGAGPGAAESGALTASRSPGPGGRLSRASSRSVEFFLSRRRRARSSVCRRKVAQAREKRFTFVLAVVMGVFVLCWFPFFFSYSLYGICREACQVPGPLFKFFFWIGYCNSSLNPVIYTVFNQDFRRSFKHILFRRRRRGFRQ

| SMILES | cell count [1] | inhibition [1] | inhibition of aggregation [2] | nuclei count [2] | inhibition [3] | nuclei count [3] | fluorescence slope [4] | NADPH fluorescence slope [5] | slope [6] | inhibition [7] | inhibition [8] |
| --- | --- | --- | --- | --- | --- | --- | --- | --- | --- | --- | --- |
| CCN(CC)CCOC(=O)c1cccc(OC)c1 | 249 | 4.3% (inactive) | -8.4% (inactive) | 114% | 16.1% (inactive) | 98.7% | -0.638 (inactive) | -2.4e-05 (inactive) | 0.00412 (inactive) | 6.23% (inactive) | 14.4% (inactive) |
| C1=Nc2c(NCc3ccccc3)ncnc2Oc2ccccc21 | 305 | -0.2% (inactive) | 3.8% (inactive) | 98.1% | -17.3% (inactive) | 112% | -0.502 (inactive) | -2.6e-05 (inactive) | 0.00376 (inactive) | -11.5% (inactive) | 1.46% (inactive) |
| COc1ccc(-c2nnn(CCc3nn[nH]n3)n2)cc1OC | 419 | -7.7% (inactive) | 1.4% (inactive) | 70.5% | -9.7% (inactive) | 112% | -0.561 (inactive) | -2.6e-05 (inactive) | 0.00328 (inactive) | 8.58% (inactive) | -8.87% (inactive) |
| O=c1c2ccc(-c3nnc4n3-c3ccccc3SC4)cc2nc2n1CCCCC2 | 473 | -1.1% (inactive) | 9% (inactive) | 111% | -41.6% (inactive) | 116% | -0.414 (inactive) | -3.1e-05 (inactive) | 0.00551 (inactive) | 11.2% (inactive) | 14.5% (inactive) |
| CCOc1ccc(OCC)c(NS(=O)(=O)c2ccc3c(c2)n(C)c(=O)c(=O)n3C)c1 | 291 | -2.4% (inactive) | 0.8% (inactive) | 109% | -27.6% (inactive) | 107% | -0.432 (inactive) | -4.6e-05 (inactive) | 0.00533 (inactive) | 10.9% (inactive) | 13% (inactive) |
| CO/C([O-])=N/c1c[n+](-c2ccc(C)cc2)no1 | 711 | -18.1% (inactive) | -9.2% (inactive) | 104% | -3.6% (inactive) | 113% | -0.471 (inactive) | -4.7e-05 (inactive) | 0.00685 (inactive) | -8.44% (inactive) | -40% (inactive) |
| COc1ccc(CCNC(=O)CSc2nnc(CNc3ccc(Cl)cc3)o2)cc1OC | 241 | -3.2% (inactive) | 33.1% (active) | 72.1% | 10.2% (inactive) | 63.5% | -0.594 (inactive) | -1.9e-05 (inactive) | 0.0062 (inactive) | 11.9% (inactive) | 19.4% (inactive) |
| COc1ccccc1C(=O)N1CCN(CCc2ccccc2)CC1 | 341 | 3.2% (inactive) | -5.8% (inactive) | 100% | 6% (inactive) | 104% | -0.385 (inactive) | 1.9e-05 (inactive) | 0.00331 (inactive) | 8.51% (inactive) | 0.325% (inactive) |
| NC(=O)C1(N2CCCCC2)CCN(C(=O)Nc2ccccc2C(F)(F)F)CC1 | 312 | -3.2% (inactive) | 14.4% (inactive) | 91.9% | -133% (inactive) | 142% | -0.445 (inactive) | 6.2e-06 (inactive) | 0.00567 (inactive) | 11.1% (inactive) | 31.2% (inactive) |
| CCOC(=O)CSc1nc2ccccc2n1CC(=O)N1CCN(c2ccccc2)CC1 | 436 | 14.9% (inactive) | 7.6% (inactive) | 98% | 50.8% (inactive) | 99.5% | -0.569 (inactive) | 2.2e-05 (inactive) | 0.00504 (inactive) | -4.03% (inactive) | 1.41% (inactive) |
| CC(=O)c1ccc2c3c(cccc13)C(=O)N(c1c(C)nn(C)c1C)C2=O | 655 | -4.4% (inactive) | -24.6% (inactive) | 108% | -14% (inactive) | 97.5% | -0.633 (inactive) | -5.6e-06 (inactive) | 0.00453 (inactive) | 6.92% (inactive) | -10.1% (inactive) |
| COc1cc2c(cc1OC)CN(C(=O)CSc1nnc3scc(-c4ccccc4)n13)CC2 | 548 | -0.3% (inactive) | 12.8% (inactive) | 98.2% | -28.8% (inactive) | 109% | -0.515 (inactive) | -2.7e-05 (inactive) | 0.00728 (inactive) | 1.32% (inactive) | 16.8% (inactive) |
| CSc1ccccc1NC(=O)C1CCCO1 (stereo not drawn) | 842 | 4.5% (inactive) | 10.2% (inactive) | 105% | -73% (inactive) | 117% | -0.429 (inactive) | 0.000108 (inactive) | 0.00731 (inactive) | -13.9% (inactive) | -1.95% (inactive) |
| CCOc1ccccc1C(=O)NCC(=O)OCC(=O)N1C(C)CCCC1C (stereo not drawn) | 683 | -3.4% (inactive) | -9.7% (inactive) | 103% | 26.6% (inactive) | 112% | -0.615 (inactive) | 3e-05 (inactive) | 0.00593 (inactive) | 11.2% (inactive) | 17.1% (inactive) |
| CC(C)(CO)NC(=O)CCCOc1ccc(Cl)cc1Cl | 397 | -4.9% (inactive) | 6.2% (inactive) | 97.4% | 35.5% (inactive) | 98.8% | -0.431 (inactive) | -2.6e-05 (inactive) | 0.00385 (inactive) | -27.2% (inactive) | -47.8% (inactive) |
| CCOc1ccc(S(=O)(=O)n2c(C)nc3ccccc32)cc1 | 781 | -5.8% (inactive) | -0.6% (inactive) | 101% | -99.9% (inactive) | 115% | -0.627 (inactive) | 9.2e-06 (inactive) | 0.00517 (inactive) | 49.1% (inactive) | 5.17% (inactive) |
| Cc1cc(NC(=O)C23CCC(C)(C(=O)O2)C3(C)C)no1 (stereo not drawn) | 406 | 4% (inactive) | 14.4% (inactive) | 80.2% | -22.3% (inactive) | 111% | -0.612 (inactive) | -1.5e-06 (inactive) | 0.00569 (inactive) | 4.18% (inactive) | 10.3% (inactive) |
| CN(C)c1ccc(C=Nc2ccc(N(C)C)cc2)cc1 | 345 | 3.4% (inactive) | -8.7% (inactive) | 106% | 14.2% (inactive) | 118% | -0.512 (inactive) | -3.7e-05 (inactive) | 0.00615 (inactive) | -5.99% (inactive) | -19% (inactive) |
| O=C(CSc1nnnn1C1CCCC1)Nc1cccc(NC(=O)c2ccco2)c1 | 747 | -15.8% (inactive) | 21.9% (inactive) | 56.9% | -76.4% (inactive) | 132% | -0.329 (inactive) | 2.2e-05 (inactive) | 0.00506 (inactive) | 5.72% (inactive) | 9.32% (inactive) |
| CCOC(=O)NC(=O)CSc1nnnn1-c1ccc(Cl)cc1 | 394 | 10% (inactive) | 2.2% (inactive) | 83.5% | -90.3% (inactive) | 110% | -0.297 (inactive) | 4.2e-05 (inactive) | 0.00637 (inactive) | 4.73% (inactive) | 15.2% (inactive) |
| COc1ccccc1CC(=O)Nc1ccc(OC)c(OC)c1 | 330 | -8.4% (inactive) | 17.1% (inactive) | 102% | -157% (inactive) | 118% | -0.466 (inactive) | -5.5e-05 (inactive) | 0.00704 (inactive) | 14.5% (inactive) | 21.7% (inactive) |
| CCOC(=O)Cn1ncc(-c2ccccc2)c1N | 582 | -0.5% (inactive) | -6.8% (inactive) | 67.2% | -51.5% (inactive) | 96.2% | -0.48 (inactive) | 2.4e-05 (inactive) | 0.0046 (inactive) | -14.7% (inactive) | -27.5% (inactive) |
| Cc1c[nH]c2cccc(OCC(O)CNC(C)(C)C)c12 (stereo not drawn) | 324 | -1.6% (inactive) | 15.3% (inactive) | 95.2% | -4.9% (inactive) | 123% | -0.454 (inactive) | 1.3e-05 (inactive) | 0.00547 (inactive) | 12.1% (inactive) | 27.1% (inactive) |
| CCCCn1nnnc1NCc1cccs1 | 412 | 2.9% (inactive) | 0.4% (inactive) | 105% | -66.2% (inactive) | 119% | -0.52 (inactive) | -1.2e-05 (inactive) | 0.00631 (inactive) | 4.2% (inactive) | -0.68% (inactive) |
| COc1ccc(-n2c(COc3cccc(C)c3)nnc2SCC(=O)NCc2ccco2)cc1 | 707 | -6.3% (inactive) | 5.1% (inactive) | 100% | -54.8% (inactive) | 100% | -0.596 (inactive) | -6.6e-05 (inactive) | 0.00613 (inactive) | -3.09% (inactive) | 10.9% (inactive) |
| CC1CN(C2CCCCC2)c2nc3c(c(=O)[nH]c(=O)n3C)n2C1 (stereo not drawn) | 234 | -2% (inactive) | -5.5% (inactive) | 77.6% | 4.4% (inactive) | 108% | -0.642 (inactive) | 3.4e-05 (inactive) | 0.00609 (inactive) | 13.1% (inactive) | 40.3% (inactive) |
| CCOc1ccccc1OCCn1nnc2ccccc21 | 312 | -0.2% (inactive) | -1.3% (inactive) | 114% | -6.1% (inactive) | 109% | -0.443 (inactive) | -5.5e-05 (inactive) | 0.0043 (inactive) | 1.2% (inactive) | -3.68% (inactive) |
| CCOc1ccc2c(O)csc2c1 | 393 | 2% (inactive) | 7.4% (inactive) | 109% | 7.7% (inactive) | 103% | -0.371 (inactive) | -4.2e-05 (inactive) | 0.0033 (inactive) | 8.13% (inactive) | 10.6% (inactive) |
